Measurements published in PubChem BioAssay (EPA / NIEHS).
Active and inactive are the calls of the source. Rule for the calls: active = hit-call score of the fitted dose curve at least 0.9, where 1 is the maximum; inactive = score below 0.9.

Experiments:
Conditions in all cases: mRNA level, 48 h; actives raise or lower the signal
[1] = read-out: Peroxisomal acyl-coenzyme A oxidase 1 (ACOX1) gene, ACOX1 (gene 51); test: LTEA_HepaRG_ACOX1: Life Technologies and Expression Analysis (LTEA) Assay for Peroxisomal acyl-coenzyme A oxidase 1 (ACOX1) gene using HepaRG (AID 2283467)
Procedure, shortened: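 Differentiated human HepaRG cells were exposed in duplicate for 48 h in serum-free induction medium to eight half-log concentrations up to 100 uM in 0.5% DMSO. ACOX1 mRNA was then quantified by TaqMan qRT-PCR, normalized to ACTB, GAPDH and POLR2A.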

[2] = read-out: Alkaline Phosphatase, Placental (ALPP) gene, ALPP (gene 250); test: LTEA_HepaRG_ALPP: Life Technologies and Expression Analysis (LTEA) Assay for Alkaline Phosphatase, Placental (ALPP) gene using HepaRG (AID 2283468)
Procedure, shortened: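 HepaRG cells plated 48 h, then exposed in duplicate for 48 h in serum-free induction medium to 8-point half-log series from 100 uM in 0.5% DMSO. ALPP mRNA by TaqMan qRT-PCR, normalized to ACTB/GAPDH/POLR2A; bidirectional fit versus DMSO.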

[3] = read-out: Bcl-2 (BAD) gene, BAD (gene 572); test: LTEA_HepaRG_BAD: Life Technologies and Expression Analysis (LTEA) Assay for Bcl-2 (BAD) gene using HepaRG (AID 2283469)
Procedure, shortened: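 Differentiated human HepaRG cells in serum-free induction medium were exposed in duplicate for 48 h to eight concentrations (top 100 uM, half-log steps, 0.5% DMSO). BAD mRNA was quantified by qRT-PCR normalised to ACTB, GAPDH and POLR2A, with bidirectional fitting versus DMSO.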

[4] = read-out: Bcl-2 (BAX) gene, BAX (gene 581); test: LTEA_HepaRG_BAX: Life Technologies and Expression Analysis (LTEA) Assay for Bcl-2 (BAX) gene using HepaRG (AID 2283470)
Procedure, shortened: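 Differentiated HepaRG cells exposed 48 h in serum-free induction medium, eight half-log concentrations from 100 uM, in duplicate, 0.5% DMSO vehicle. BAX mRNA by TaqMan qRT-PCR, normalised to ACTB, GAPDH and POLR2A.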

[5] = read-out: adenosine kinase (ADK) gene, ADK (gene 132); test: LTEA_HepaRG_ADK: Life Technologies and Expression Analysis (LTEA) Assay for adenosine kinase (ADK) gene using HepaRG (AID 2283471)
Procedure, shortened: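 Following 48 h exposure of HepaRG cells in 0.5% DMSO (top concentration 100 uM, duplicate wells), ADK mRNA induction or suppression was measured by qRT-PCR, normalised to ACTB/GAPDH/POLR2A, and fitted bidirectionally relative to vehicle.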

[6] = read-out: Alpha-fetoprotein (AFP) gene, AFP (gene 174); test: LTEA_HepaRG_AFP: Life Technologies and Expression Analysis (LTEA) Assay for Alpha-fetoprotein (AFP) gene using HepaRG (AID 2283472)
Procedure, shortened: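 Differentiated human HepaRG cells exposed 48 h in serum-free induction medium, 8-point half-log series from 100 uM in 0.5% DMSO, duplicate. AFP mRNA by qRT-PCR, normalized to ACTB, GAPDH, POLR2A; bidirectional fit vs DMSO.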

BCL2L11 (gene 10018) = test: LTEA_HepaRG_BCL2L11: Life Technologies and Expression Analysis (LTEA) Assay for Bcl-2 (BCL2L11) gene using HepaRG (AID 2283473)
Procedure, shortened: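 Differentiated human HepaRG cells were exposed 48 h in serum-free induction medium to eight half-log concentrations up to 100 uM in 0.5% DMSO, in duplicate. BCL2L11 mRNA was quantified by TaqMan qRT-PCR, normalized to ACTB, GAPDH and POLR2A; induction or repression fitted versus DMSO.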

[7] = read-out: Apoptosis regulator Bcl-2 (Homo sapiens) (UniProt P10415); test: LTEA_HepaRG_BCL2: Life Technologies and Expression Analysis (LTEA) Assay for Bcl-2 gene using HepaRG (AID 2283475)
Procedure, shortened: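 Differentiated human HepaRG cells in serum-free induction medium exposed 48 h, in duplicate, to 8-point half-log series from 100 uM in 0.5% DMSO. BCL2 mRNA by qRT-PCR (TaqMan/Fluidigm), normalized to ACTB, GAPDH, POLR2A; bidirectional fit against DMSO.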

[8] = read-out: Bcl-2 (BID) gene, BID (gene 637); test: LTEA_HepaRG_BID: Life Technologies and Expression Analysis (LTEA) Assay for Bcl-2 (BID) gene using HepaRG (AID 2283476)
Procedure, shortened: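 Gene expression by qRT-PCR in HepaRG cells after 48 h exposure, duplicate wells, eight half-log concentrations topping at 100 uM in 0.5% DMSO. Normalized to ACTB, GAPDH, POLR2A; bidirectional fitting relative to DMSO.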

Caspase-3 (Homo sapiens) = Caspase-3 (Homo sapiens) (UniProt P42574); test: LTEA_HepaRG_CASP3: Life Technologies and Expression Analysis (LTEA) Assay for cysteine-aspartic acid protease (CASP3) using HepaRG (AID 2283477)
Sequence of Caspase-3 (Homo sapiens) (P42574 whole entry, looked up): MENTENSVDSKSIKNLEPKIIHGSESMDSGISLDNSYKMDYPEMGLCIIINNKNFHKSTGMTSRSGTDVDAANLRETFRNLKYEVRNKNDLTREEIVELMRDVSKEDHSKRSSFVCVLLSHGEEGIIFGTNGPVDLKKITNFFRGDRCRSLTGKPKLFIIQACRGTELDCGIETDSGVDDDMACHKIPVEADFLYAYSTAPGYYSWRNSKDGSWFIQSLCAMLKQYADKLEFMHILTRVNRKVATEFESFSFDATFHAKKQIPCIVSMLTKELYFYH
Procedure, shortened: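 Differentiated HepaRG cells, plated 48 h, were treated in duplicate in serum-free induction medium for 48 h with eight half-log concentrations up to 100 uM in 0.5% DMSO. CASP3 mRNA measured by qRT-PCR, normalized to ACTB, GAPDH, POLR2A.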

[9] = read-out: Cytochrome P450 (CYP24A1), CYP24A1 (gene 1591); test: LTEA_HepaRG_CYP24A1: Life Technologies and Expression Analysis (LTEA) Assay for Cytochrome P450 (CYP24A1) using HepaRG (AID 2283478)
Procedure, shortened: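 HepaRG cells plated 48 h, then exposed in duplicate in serum-free induction medium for 48 h to 8-point half-log series from 100 uM in 0.5% DMSO. CYP24A1 mRNA by Fluidigm qRT-PCR, normalized to ACTB, GAPDH, POLR2A; bidirectional fit versus DMSO.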

[10] = read-out: Cytochrome P450 (CYP1A2), CYP1A2 (gene 1544); test: LTEA_HepaRG_CYP1A2: Life Technologies and Expression Analysis (LTEA) Assay for Cytochrome P450 (CYP1A2) using HepaRG (AID 2283479)
Procedure, shortened: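 Differentiated human HepaRG cells in serum-free induction medium exposed 48 hours in duplicate to 8 half-log concentrations from 100 uM, 0.5% DMSO. CYP1A2 mRNA quantified by qRT-PCR, normalized to ACTB, GAPDH and POLR2A; bidirectional fitting versus DMSO.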

[11] = read-out: cysteine-aspartic acid protease (CASP8), CASP8 (gene 841); test: LTEA_HepaRG_CASP8: Life Technologies and Expression Analysis (LTEA) Assay for cysteine-aspartic acid protease (CASP8) using HepaRG (AID 2283480)
Procedure, shortened: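 Differentiated human HepaRG cells, plated 48 h then switched to serum-free induction medium, were exposed in duplicate for 48 h to 8 half-log concentrations up to 100 uM in 0.5% DMSO. CASP8 mRNA was quantified by qRT-PCR, normalized to ACTB/GAPDH/POLR2A.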

[12] = read-out: Cytochrome P450 (CYP2B6), CYP2B6 (gene 1555); test: LTEA_HepaRG_CYP2B6: Life Technologies and Expression Analysis (LTEA) Assay for Cytochrome P450 (CYP2B6) using HepaRG (AID 2283481)
Procedure, shortened: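 Differentiated human HepaRG cells in serum-free induction medium, dosed in duplicate for 48 h over 8 half-log concentrations topping at 100 uM (0.5% DMSO). CYP2B6 mRNA measured by TaqMan qRT-PCR, normalized to ACTB, GAPDH, POLR2A; bidirectional fit versus DMSO.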

[13] = read-out: Cytochrome P450 2C19 (Homo sapiens) (UniProt P33261); test: LTEA_HepaRG_CYP2C19: Life Technologies and Expression Analysis (LTEA) Assay for CYP2C19 using HepaRG (AID 2283482)
Procedure, shortened: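 Differentiated HepaRG cells in serum-free induction medium exposed 48 h in duplicate, 8 concentrations from 100 uM by half-log steps in 0.5% DMSO. CYP2C19 mRNA measured by TaqMan qRT-PCR, normalized to ACTB, GAPDH, POLR2A. Bidirectional fit versus DMSO.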

CYP2C8 (gene 1558) = test: LTEA_HepaRG_CYP2C8: Life Technologies and Expression Analysis (LTEA) Assay for CYP2C8 using HepaRG (AID 2283483)
Procedure, shortened: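 Differentiated human HepaRG cells were exposed for 48 h in serum-free induction medium to eight half-log concentrations up to 100 uM in 0.5% DMSO, in duplicate. CYP2C8 mRNA was measured by TaqMan qRT-PCR, normalized to ACTB, GAPDH and POLR2A, and fitted bidirectionally against DMSO.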

CYP2C9 (gene 1559) = test: LTEA_HepaRG_CYP2C9: Life Technologies and Expression Analysis (LTEA) Assay for CYP2C9 using HepaRG (AID 2283484)
Procedure, shortened: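 Differentiated human HepaRG cells were exposed 48 h in serum-free induction medium to eight half-log concentrations up to 100 uM in 0.5% DMSO. CYP2C9 mRNA was measured by qRT-PCR, normalized to ACTB, GAPDH and POLR2A, and fitted bidirectionally against DMSO.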

CYP4A11 (gene 1579) = test: LTEA_HepaRG_CYP4A11: Life Technologies and Expression Analysis (LTEA) Assay for CYP4A11 using HepaRG (AID 2283486)
Procedure, shortened: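 Differentiated HepaRG cells, 48 h after plating, exposed in duplicate for 48 h to 8 half-log concentrations up to 100 uM in 0.5% DMSO in serum-free induction medium. CYP4A11 mRNA measured by TaqMan qRT-PCR, normalized to ACTB, GAPDH and POLR2A.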

Measured: AC50

Sequence of Cytochrome P450 2C19 (Homo sapiens) (P33261 whole entry, looked up): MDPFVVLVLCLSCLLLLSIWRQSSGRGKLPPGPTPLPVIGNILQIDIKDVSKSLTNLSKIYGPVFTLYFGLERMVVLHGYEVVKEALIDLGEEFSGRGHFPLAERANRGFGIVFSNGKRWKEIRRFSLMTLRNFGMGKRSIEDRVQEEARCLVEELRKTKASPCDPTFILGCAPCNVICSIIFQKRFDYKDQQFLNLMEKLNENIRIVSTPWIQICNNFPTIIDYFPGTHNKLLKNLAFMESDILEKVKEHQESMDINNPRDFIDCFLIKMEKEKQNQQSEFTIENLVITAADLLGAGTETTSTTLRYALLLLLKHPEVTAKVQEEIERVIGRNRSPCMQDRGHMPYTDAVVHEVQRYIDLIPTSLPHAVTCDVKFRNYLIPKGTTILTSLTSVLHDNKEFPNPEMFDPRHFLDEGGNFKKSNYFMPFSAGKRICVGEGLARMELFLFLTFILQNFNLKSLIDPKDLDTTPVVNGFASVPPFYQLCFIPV
Sequence of Apoptosis regulator Bcl-2 (Homo sapiens) (P10415 whole entry, looked up): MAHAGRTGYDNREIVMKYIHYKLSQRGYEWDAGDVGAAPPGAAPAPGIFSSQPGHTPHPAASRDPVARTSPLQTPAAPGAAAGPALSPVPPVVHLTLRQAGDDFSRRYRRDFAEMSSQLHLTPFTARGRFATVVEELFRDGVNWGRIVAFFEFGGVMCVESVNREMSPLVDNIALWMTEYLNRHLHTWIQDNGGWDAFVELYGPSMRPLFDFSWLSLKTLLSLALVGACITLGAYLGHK

CCC(C)c1cc([N+](=O)[O-])cc([N+](=O)[O-])c1O (centres undefined)
active: [1] 1400 nM | [2] 1580 nM | [4] 7230 nM | [5] 2240 nM | [6] 2350 nM | BCL2L11 (gene 10018) 1390 nM | [7] 12300 nM | [8] 2420 nM | [10] 2660 nM | [11] 4000 nM | [12] 1320 nM | [13] 2120 nM | CYP2C8 (gene 1558) 2600 nM | CYP2C9 (gene 1559) 1710 nM | CYP4A11 (gene 1579) 2780 nM
inactive: [3] | Caspase-3 (Homo sapiens) | [9]

CN(C)CCO
inactive: all assays above

O=C(NC(=O)c1c(F)cccc1F)Nc1cc(Cl)c(OC(F)(F)C(F)F)c(Cl)c1
active: [10] 3630 nM
inactive: all other assays above
